The values below come from ChEMBL document CHEMBL2218924, “A broad activity screen in support of a chemogenomic map for kinase signalling research and drug discovery” (Biochem J, 2013).

In experiment [1] the target is T1, Ephrin type-B receptor 1 (Homo sapiens) (UniProt P54762).
T1 sequence (whole entry): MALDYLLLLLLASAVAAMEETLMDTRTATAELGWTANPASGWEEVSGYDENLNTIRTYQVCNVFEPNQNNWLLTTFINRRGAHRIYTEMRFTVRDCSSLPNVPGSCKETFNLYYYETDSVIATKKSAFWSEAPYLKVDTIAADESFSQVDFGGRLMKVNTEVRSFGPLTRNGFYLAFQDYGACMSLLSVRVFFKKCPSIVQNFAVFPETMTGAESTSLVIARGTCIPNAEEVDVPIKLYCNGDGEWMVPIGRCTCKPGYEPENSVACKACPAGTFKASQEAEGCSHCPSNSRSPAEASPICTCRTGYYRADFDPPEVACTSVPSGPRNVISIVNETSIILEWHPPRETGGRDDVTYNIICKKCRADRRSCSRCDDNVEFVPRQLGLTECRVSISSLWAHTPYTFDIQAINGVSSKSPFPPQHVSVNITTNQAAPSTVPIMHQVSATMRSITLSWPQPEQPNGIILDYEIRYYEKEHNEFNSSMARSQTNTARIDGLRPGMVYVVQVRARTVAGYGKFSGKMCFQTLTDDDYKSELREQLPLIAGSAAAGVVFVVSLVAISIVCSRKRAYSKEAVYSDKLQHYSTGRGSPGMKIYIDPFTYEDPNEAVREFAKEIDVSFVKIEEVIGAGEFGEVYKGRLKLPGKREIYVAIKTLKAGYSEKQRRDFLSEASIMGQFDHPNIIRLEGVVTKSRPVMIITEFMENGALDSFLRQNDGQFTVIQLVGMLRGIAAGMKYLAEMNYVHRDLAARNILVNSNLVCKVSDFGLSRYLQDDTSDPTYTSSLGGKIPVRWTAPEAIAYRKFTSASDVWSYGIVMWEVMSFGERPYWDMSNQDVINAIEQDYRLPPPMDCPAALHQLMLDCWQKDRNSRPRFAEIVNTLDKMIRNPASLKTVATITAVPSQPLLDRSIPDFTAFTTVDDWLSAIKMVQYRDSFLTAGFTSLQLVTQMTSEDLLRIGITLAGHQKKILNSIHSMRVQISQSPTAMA
The settings on record: at 10 µM.

The target in experiment [2] is T2, Ephrin type-B receptor 2 (Homo sapiens) (UniProt P29323).
T2 sequence (whole entry): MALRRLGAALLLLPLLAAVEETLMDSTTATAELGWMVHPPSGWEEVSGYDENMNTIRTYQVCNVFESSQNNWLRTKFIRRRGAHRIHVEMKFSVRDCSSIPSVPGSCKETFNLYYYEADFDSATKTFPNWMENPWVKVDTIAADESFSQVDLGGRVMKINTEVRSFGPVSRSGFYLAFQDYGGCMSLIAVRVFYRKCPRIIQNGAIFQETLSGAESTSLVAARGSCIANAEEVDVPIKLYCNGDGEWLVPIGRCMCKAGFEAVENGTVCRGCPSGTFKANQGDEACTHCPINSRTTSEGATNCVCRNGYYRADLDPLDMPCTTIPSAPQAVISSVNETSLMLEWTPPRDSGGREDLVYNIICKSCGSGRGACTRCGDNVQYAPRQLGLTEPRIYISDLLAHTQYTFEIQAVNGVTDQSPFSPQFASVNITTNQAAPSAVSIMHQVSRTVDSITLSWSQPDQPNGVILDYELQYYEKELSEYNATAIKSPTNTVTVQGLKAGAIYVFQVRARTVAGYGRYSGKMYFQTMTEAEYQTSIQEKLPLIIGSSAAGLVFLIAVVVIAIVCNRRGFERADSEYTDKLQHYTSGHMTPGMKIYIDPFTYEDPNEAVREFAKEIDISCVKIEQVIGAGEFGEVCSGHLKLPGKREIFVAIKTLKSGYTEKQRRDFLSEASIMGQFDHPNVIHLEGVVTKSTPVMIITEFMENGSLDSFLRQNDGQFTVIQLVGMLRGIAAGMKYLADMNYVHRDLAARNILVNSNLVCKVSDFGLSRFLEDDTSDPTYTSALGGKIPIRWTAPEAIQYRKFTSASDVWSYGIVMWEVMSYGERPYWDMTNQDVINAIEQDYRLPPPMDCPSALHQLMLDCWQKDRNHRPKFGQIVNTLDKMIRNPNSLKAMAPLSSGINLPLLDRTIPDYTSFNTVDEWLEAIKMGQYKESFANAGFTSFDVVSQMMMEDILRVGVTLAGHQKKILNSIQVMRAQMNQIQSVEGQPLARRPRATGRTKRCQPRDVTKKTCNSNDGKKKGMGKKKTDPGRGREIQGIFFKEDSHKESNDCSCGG
The settings on record: at 1 µM.

Experiment [3] concerns the target T2, Ephrin type-B receptor 2 (Homo sapiens). As to conditions: at 10 µM; call rule not given here.
The target in experiment [4] is T3, Ephrin type-B receptor 3 (Homo sapiens) (UniProt P54753).
T3 sequence (whole entry): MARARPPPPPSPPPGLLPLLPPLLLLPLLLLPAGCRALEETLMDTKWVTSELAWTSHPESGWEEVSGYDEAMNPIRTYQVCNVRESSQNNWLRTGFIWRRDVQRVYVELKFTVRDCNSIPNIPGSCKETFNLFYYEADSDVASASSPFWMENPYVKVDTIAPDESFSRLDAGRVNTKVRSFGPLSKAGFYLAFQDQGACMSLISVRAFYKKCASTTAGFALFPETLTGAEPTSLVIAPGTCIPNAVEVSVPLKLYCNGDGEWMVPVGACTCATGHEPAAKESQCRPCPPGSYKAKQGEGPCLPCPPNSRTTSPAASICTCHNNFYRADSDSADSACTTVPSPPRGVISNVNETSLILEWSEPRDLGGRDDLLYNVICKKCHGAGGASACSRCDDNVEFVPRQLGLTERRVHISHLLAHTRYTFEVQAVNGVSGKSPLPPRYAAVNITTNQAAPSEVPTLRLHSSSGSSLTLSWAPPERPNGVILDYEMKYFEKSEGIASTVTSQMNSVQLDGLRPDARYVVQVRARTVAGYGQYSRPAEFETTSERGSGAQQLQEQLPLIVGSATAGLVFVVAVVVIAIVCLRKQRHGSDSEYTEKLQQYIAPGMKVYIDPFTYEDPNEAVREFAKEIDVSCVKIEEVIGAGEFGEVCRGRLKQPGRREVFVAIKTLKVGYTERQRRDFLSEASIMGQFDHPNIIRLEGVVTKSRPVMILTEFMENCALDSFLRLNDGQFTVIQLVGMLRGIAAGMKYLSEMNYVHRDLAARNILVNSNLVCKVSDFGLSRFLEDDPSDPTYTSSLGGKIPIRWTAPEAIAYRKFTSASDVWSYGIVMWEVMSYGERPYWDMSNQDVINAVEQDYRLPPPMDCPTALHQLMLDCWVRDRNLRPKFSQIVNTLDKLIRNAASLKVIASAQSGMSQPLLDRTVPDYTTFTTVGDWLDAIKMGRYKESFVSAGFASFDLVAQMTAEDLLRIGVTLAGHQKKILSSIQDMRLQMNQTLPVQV
The settings on record: at 1 µM.

For experiment [5], the target named is T3, Ephrin type-B receptor 3 (Homo sapiens). As to conditions: at 10 µM.
For experiment [6], the target named is T4, Ephrin type-B receptor 4 (Homo sapiens) (UniProt P54760).
T4 sequence (whole entry): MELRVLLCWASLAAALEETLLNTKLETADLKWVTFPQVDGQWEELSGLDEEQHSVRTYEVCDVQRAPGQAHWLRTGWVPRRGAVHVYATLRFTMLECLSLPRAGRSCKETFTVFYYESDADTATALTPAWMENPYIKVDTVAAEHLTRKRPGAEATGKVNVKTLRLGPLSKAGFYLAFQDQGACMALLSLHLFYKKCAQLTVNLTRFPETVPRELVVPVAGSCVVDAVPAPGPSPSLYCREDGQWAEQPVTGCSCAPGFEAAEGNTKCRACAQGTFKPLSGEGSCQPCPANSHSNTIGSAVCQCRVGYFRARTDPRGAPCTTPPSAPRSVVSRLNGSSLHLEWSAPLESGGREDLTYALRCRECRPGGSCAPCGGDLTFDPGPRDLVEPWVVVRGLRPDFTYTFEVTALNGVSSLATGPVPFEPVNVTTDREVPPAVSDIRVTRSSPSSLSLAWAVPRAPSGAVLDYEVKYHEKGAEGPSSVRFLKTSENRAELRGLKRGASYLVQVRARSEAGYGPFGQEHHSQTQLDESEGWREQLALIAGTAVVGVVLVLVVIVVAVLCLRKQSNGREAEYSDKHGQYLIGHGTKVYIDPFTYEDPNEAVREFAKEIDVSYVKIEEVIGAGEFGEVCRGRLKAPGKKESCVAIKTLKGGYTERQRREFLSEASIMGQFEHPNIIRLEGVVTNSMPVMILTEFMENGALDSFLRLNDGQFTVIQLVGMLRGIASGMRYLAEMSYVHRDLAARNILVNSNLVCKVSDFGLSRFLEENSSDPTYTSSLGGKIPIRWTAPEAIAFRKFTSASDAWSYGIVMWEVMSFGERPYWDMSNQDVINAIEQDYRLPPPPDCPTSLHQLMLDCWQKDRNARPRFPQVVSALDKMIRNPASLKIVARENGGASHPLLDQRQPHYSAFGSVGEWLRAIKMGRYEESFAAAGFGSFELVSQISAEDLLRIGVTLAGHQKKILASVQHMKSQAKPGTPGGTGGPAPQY
As to conditions: at 1 µM.

Experiment [7] deals with T4, Ephrin type-B receptor 4 (Homo sapiens). The settings on record: at 10 µM.
In experiment [8] the target is Receptor tyrosine-protein kinase erbB-4 (Homo sapiens) (UniProt Q15303). As to conditions: at 1 µM.
Receptor tyrosine-protein kinase erbB-4 (Homo sapiens), sequence (Q15303 whole entry): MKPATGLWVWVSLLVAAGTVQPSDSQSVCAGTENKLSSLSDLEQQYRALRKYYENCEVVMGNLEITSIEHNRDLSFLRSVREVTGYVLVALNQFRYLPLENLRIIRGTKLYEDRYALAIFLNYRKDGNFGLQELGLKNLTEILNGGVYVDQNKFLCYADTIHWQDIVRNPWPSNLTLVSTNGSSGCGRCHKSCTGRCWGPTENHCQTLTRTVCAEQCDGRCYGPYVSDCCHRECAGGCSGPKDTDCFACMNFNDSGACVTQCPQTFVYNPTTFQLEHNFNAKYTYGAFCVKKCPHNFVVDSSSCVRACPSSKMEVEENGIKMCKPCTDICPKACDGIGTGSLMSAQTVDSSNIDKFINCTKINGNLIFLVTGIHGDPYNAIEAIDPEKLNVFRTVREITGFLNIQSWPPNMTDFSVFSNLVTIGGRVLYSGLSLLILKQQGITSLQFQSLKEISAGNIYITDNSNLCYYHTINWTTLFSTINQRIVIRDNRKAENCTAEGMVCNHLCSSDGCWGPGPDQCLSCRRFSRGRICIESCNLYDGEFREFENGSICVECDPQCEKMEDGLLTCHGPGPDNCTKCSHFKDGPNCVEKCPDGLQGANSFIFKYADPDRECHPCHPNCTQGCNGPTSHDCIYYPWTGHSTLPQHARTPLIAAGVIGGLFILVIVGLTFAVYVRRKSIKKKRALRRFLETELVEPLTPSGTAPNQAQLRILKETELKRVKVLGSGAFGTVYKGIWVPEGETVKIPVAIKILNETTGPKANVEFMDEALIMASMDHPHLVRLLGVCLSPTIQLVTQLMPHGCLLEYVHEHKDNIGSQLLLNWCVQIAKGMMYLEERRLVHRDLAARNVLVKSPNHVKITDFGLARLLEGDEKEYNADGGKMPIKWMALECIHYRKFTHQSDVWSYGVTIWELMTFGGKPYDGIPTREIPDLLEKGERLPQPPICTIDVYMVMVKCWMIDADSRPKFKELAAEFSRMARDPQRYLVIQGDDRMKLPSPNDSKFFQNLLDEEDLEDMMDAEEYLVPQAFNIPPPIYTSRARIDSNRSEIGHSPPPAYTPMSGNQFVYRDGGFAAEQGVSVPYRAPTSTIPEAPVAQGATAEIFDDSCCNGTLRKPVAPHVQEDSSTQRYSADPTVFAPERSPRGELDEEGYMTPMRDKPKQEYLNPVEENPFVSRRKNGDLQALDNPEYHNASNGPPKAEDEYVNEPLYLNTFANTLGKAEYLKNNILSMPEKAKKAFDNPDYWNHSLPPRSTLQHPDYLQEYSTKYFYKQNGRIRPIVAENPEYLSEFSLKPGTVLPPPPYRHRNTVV
For experiment [9] the target is unchanged. The settings on record: at 10 µM.
Experiment [10] concerns the target Focal adhesion kinase 1 (Homo sapiens) (UniProt Q05397). The settings on record: at 1 µM.

Focal adhesion kinase 1 (Homo sapiens), sequence (Q05397 2-1052 limits assumed): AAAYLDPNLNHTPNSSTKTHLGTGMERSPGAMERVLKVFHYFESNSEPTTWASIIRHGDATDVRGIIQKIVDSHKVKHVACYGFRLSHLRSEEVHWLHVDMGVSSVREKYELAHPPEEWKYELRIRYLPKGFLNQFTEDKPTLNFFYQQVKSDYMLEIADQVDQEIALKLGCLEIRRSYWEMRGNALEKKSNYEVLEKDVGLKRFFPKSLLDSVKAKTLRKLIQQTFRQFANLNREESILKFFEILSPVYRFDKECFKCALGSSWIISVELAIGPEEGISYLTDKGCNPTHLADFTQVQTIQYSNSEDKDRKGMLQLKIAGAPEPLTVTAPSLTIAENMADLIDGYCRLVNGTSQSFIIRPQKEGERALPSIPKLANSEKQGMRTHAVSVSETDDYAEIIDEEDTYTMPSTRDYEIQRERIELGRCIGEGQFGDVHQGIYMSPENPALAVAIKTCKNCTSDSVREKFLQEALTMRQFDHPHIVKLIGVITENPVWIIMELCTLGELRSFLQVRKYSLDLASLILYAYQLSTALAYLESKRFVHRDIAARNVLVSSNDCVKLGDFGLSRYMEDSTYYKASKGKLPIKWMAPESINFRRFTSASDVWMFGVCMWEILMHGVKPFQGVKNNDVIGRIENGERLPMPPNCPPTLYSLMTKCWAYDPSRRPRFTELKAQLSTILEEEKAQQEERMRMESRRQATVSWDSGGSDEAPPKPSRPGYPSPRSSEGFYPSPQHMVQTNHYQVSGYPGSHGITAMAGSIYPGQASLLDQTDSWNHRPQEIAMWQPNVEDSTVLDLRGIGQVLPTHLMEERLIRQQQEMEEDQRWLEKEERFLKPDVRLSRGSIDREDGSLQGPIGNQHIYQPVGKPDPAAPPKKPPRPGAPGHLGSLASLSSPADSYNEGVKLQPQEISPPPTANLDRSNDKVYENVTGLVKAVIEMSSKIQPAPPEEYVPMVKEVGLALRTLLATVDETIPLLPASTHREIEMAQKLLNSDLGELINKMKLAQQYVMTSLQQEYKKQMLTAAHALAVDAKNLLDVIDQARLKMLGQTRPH

As to `CN(C)c1ccc(/C=C2\C(=O)Nc3ccccc32)cc1`, the residual activity in experiment [1] is 80%; in [2] it was 112%; in [3] it was 130%; in experiment [4] it was 108% (inactive); in [5], 123%; in experiment [6], 97%. Besides, the residual activity in experiment [7] amounted to 121%; in [8] it was 115%; in experiment [9], 82%; in experiment [10] it was 82%.
Turning to `N#Cc1cnc2cnc(NCc3cccnc3)cc2c1Nc1ccc(F)c(Cl)c1`, the residual activity in experiment [1] came to 89%; in experiment [2] it was 99%; in experiment [3] it was 100%; in experiment [8], 132%; in [9], 128%.
For `N#CCCc1ccc2c(c1)-c1[nH]c3ccc([N+](=O)[O-])cc3c1CC(=O)N2`, the residual activity turned out to be 74% in experiment [1]; 67% in experiment [3]; 77% in experiment [7]; 76% in experiment [9]; 50% in experiment [10].
As to `CC(=O)O/N=C1\C(=C2\C(=O)Nc3cc(Br)ccc32)Nc2ccccc21`, the residual activity was 47% in [1]; 103% in experiment [2]; 60% in [3]; 107% (inactive) in [4]; 107% in experiment [5]; 71% in experiment [6]. The residual activity in experiment [7] turned out to be 65%; in experiment [8] it was 96%; in [9], 90%; in experiment [10] it was 95%.
On to `Cc1cccc(-c2[nH]c(C(C)(C)C)nc2-c2ccc3c(c2)OCO3)n1`, for which the residual activity came out at 94% in experiment [8] and 86% in experiment [9].
In the case of `Nc1nc(Nc2ccc(S(N)(=O)=O)cc2)nn1C(=S)Nc1c(F)cccc1F`, the residual activity is -1% in experiment [1]; 30% in [6]; 4% in experiment [7]; 105% in experiment [8]; 96% in [9]; 20% in [10].
In the case of `CCOc1cc2ncnc(Nc3cccc(Br)c3)c2cc1OCC`, the residual activity in experiment [1] was 5%; in experiment [2], 46%; in experiment [3] it was 0%; in experiment [4] it was 108% (inactive); in [5] it was 126%; in experiment [6], 19%. Moreover, the residual activity in experiment [7] was -1%; in experiment [8], 10%; in experiment [9], -4%; in experiment [10] it was 139%.
With `c1ccc(-c2n[nH]cc2-c2ccnc3ccccc23)nc1`, the residual activity in [1] is 105%; in [4], 102% (inactive); in [5], 137%; in experiment [6] it was 109%; in experiment [7] it was 105%; in [8], 98%. In experiment [9], the residual activity came out at 98%.
Regarding `CO[C@@H]1[C@H](N(C)C(=O)c2ccccc2)C[C@H]2O[C@]1(C)n1c3ccccc3c3c4c(c5c6ccccc6n2c5c31)C(=O)NC4`, the residual activity in experiment [2] was 111%; in [3], 222%; in experiment [4], 119% (inactive); in [5] it was 130%; in [6], 107%; in [7], 372%. In addition, the residual activity came out at 67% in experiment [8] and 90% in experiment [10].

In general, residual activity refers to the signal under treatment as a percentage of the control signal.
